Measured values published in PubChem BioAssay.
Values joined by “and” are separate entries in the source; they are usually repeats but may differ in a detail not shown here. Equal entries are not always repeated. Active and inactive are the calls of the source. Unless noted, no stated cut-off is given here; in the data, active means parasite load remaining mostly below about 12% (no sharp cut-off); inactive means mostly above about 10%.

Legend:
[1] = P. berghei load reduction in hepatocytes – cell-based, HepG2, luciferase luminescence, HepG2 viability, primary screen (AID 624349);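 further: 100% = mean of DMSO negative control wells on the same plate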; details: P. berghei liver stage in HepG2, luciferase luminescence, concentration not given here; parasite load remaining: stronger effect = lower value; viability: measured here: HepG2 viability without parasites
[2] = Wnt pathway potentiators raising nuclear beta-catenin – imaging, WNT3A-conditioned medium, mouse C2C12, NPC library, primary screen (AID 1117326; in the data active means nuclear beta-catenin stimulation mostly above about 4.2%, no sharp cut-off; inactive means mostly below about 10%); details: stronger effect = higher value
[3] = stimulators of insulin release from INS-1E, primary screen, cell-based, 5 mM glucose, NPC library (AID 1117329;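 active means compound raises insulin release from rat beta cells at 5 mM glucose, no numeric limit stated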); details: rat INS-1E insulin secretion, at 10 µM, stronger effect = higher value
[4] = growth inhibition of GSK3B-pretreated HCT116 cells – cell-based, CellTiter-Glo, 0.2 to 20 µM (AID 1117336;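 active means compounds lowering colon cancer cell viability after pretreatment blocking the GSK3B kinase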); details: HCT116 viability after GSK3B inhibitor, at 20 µM, stronger effect = higher value
[5] = inhibition of endothelial tube formation, primary screen, imaging, VEGF stimulated, CD31 staining, tube area, NPC library (AID 1117340;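 active means compound that reduces growth-factor-driven endothelial tube area in a mixed cell culture, no cutoff stated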); details: VEGF-stimulated ADSC/ECFC co-culture, at 10 µM, stronger effect = higher value
[6] = GLP1 release stimulators, primary, NCI-H716, NPC library (AID 1117341;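 active means compound raises GLP1 secretion from the human gut endocrine cells, with no numeric limit stated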); details: NCI-H716 cells, at 10 µM, stronger effect = higher value
[7] = HCT116 colon cancer cell growth inhibition, primary screen, CellTiter-Glo luminescence, NPC library (AID 1117342;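 active means compounds that lower survival of HCT116 colon cancer cells in the luminescence readout, no numeric limit stated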); details: at 20 µM (top of the series)
[8] = reduced SW480 viability measured with CellTiter-Glo, NPC library, primary (AID 1117343;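 active means compounds that lower viability of the colon cancer cells in the luminescence readout, with no numeric limit stated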); details: CellTiter-Glo luminescence; at 20 µM (top of the series)
[9] = NPC library primary testing for decreased DLD-1 cell viability via CellTiter-Glo (AID 1117346;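 active means compounds that lower survival of DLD-1 colon cancer cells in the luminescence readout, no cutoff given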); details: DLD-1 viability, CellTiter-Glo luminescence; at 20 µM (top of the series)
[10] = biological target: 6-phosphogluconate dehydrogenase, decarboxylating (Homo sapiens) (UniProt P52209); experiment: inhibition of human phosphogluconate dehydrogenase – biochemical, recombinant enzyme, NADPH absorbance, primary screen (AID 1159550;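 active means at least 20% inhibition of 6-phosphogluconate dehydrogenase activity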); details: recombinant 6PGD, NADPH absorbance 341 nm; at 10 µM; stronger effect = higher value
[11] = EMT-state selective cytotoxicity in co-culture – imaging, PC-3E GFP, TEM4-18 mCherry, primary screen (AID 1345086;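 active means compounds killing one labelled cell type while sparing the other, by normalised counts and ratio limits, not self-fluorescent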;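 on all read-outs here: cells exposed to compound for 72 h before imaging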;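 on red/green cell ratio (normalised): normalised mesenchymal count divided by normalised epithelial count so high means epithelial killing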); details: PC-3E GFP / TEM4-18 mCherry co-culture, imaging cell counts, at 1 µM; for red/green cell ratio (normalised): actives lie on both sides
[12] = test system: Aerobactin synthetase IucA (Klebsiella pneumoniae hvKP1); experiment: IucA enzyme inhibition, primary screen, biochemical, Spectrum library (AID 1346200; call rule not given here;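 further: 100% = wells without compound and 0% = wells lacking enzyme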); details: malachite green pyrophosphate, A620, at 8 µM, stronger effect = lower value
[13] = viability loss with induced miR-34 in A549 – imaging, A549 dox-inducible miR-34, nuclei and caspase counts, primary screen (AID 1347080;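 active means compounds whose cell count with miR-34 switched on is under 0.7 times the count with it off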); details: A549 miR-34 inducible, Hoechst nuclei count, 48 h
[14] = biological target: NAD(+) hydrolase SARM1 (Homo sapiens) (UniProt Q6SZW1); experiment: blocking NAD cleavage by SARM1 SAM-TIR – cell lysate, NAD-Glo luminescence (AID 1508614;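 active means compound whose remaining NAD level is above about 45 nM, limit read from the data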); details: SAM-TIR HEK293T lysate NADase, at 1 µM, stronger effect = higher value
[15] = biological target: Mitogen-activated protein kinase 7 (Homo sapiens) (UniProt Q13164); experiment: Gal4-ERK5 driven luciferase induction – cell-based, HTS, primary screen (AID 1508626;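 active means luciferase signal above three times the same-plate solvent-only control wells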;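 further: luciferase driven by Gal4-ERK5 fusion binding five Gal4 sites before minimal TATA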); details: HeLa Gal4-ERK5 transactivation, 18 h, at 5 µM, stronger effect = higher value
[16] = yeast 75Q aggregation reduction – 75Q-TubU reporter (AID 1593); details: Yeast 75Q polyglutamine aggregation reporter
[17] = blockers of cytochrome c efflux from mitochondria – biochemical, purified mitochondria (AID 1603); details: stronger effect = lower value;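 further: mouse liver mitochondria challenged with calcium chloride; signal normalized to the plate average as 100%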
[18] = polyglutamine aggregate formation blockers (AID 1604); details: polyglutamine-induced protein aggregation inhibition assay; stronger effect = higher value; tested at 2.5 µM
[19] = MELAS cybrid and Rieske KO viability enhancers – cell-based, MELAS cybrids, Rieske KO mouse fibroblasts, CellTiter-Glo, primary screen (AID 1508586;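 active means mean z-score across replicates of 1.96 or higher in either the MELAS or the Rieske mutant cell line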;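 further: z relative to plate mean and SD of compound and empty wells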); details: low glucose
[20] = galactose survival enhancers in mitochondrial complex I cybrids – cell-based, galactose medium, ATP luminescence, primary screen (AID 1645843;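 active means z-score of at least 1.8 in each of two replicates, scored against plate mean and spread of sample wells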;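 further: positive z means more ATP and so rescue of galactose-driven cybrid death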); details: complex I mutant cybrid cells, 72 h, stronger effect = higher value
[21] = measured here: epithelial PC-3E GFP cell survival
[22] = measured here: mesenchymal TEM4-18 mCherry cell survival
[23] = measured here: relative caspase fold change +Dox/-Dox
[24] = measured here: total cells with miR-34 induction, stronger effect = lower value
[25] = measured here: total cells without miR-34 induction
[26] = MELAS cybrid survival, CellTiter-Glo 48 h, stronger effect = higher value
[27] = Rieske KO mouse fibroblast survival, CellTiter-Glo 72 h

NAD(+) hydrolase SARM1 (Homo sapiens), sequence (Q6SZW1 whole entry, looked up, the tested form may be a part): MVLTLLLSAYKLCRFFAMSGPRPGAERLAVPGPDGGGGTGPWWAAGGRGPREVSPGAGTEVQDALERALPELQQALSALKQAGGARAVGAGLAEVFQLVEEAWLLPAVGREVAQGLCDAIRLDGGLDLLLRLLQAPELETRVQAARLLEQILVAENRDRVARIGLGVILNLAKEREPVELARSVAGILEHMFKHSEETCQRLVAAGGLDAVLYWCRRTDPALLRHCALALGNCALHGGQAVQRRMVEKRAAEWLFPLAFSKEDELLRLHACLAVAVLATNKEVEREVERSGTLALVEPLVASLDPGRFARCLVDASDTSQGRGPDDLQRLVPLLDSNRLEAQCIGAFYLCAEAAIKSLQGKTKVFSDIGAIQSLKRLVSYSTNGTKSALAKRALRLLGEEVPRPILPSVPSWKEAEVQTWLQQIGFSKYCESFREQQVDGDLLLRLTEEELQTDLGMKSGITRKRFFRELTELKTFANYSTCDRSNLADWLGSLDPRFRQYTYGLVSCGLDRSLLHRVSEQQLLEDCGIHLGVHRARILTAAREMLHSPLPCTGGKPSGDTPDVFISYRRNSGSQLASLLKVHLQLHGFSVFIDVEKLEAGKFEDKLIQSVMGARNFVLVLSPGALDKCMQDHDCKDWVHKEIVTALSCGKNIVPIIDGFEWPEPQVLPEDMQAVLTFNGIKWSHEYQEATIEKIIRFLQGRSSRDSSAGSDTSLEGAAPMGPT
Mitogen-activated protein kinase 7 (Homo sapiens), sequence (Q13164 whole entry, looked up, the tested form may be a part): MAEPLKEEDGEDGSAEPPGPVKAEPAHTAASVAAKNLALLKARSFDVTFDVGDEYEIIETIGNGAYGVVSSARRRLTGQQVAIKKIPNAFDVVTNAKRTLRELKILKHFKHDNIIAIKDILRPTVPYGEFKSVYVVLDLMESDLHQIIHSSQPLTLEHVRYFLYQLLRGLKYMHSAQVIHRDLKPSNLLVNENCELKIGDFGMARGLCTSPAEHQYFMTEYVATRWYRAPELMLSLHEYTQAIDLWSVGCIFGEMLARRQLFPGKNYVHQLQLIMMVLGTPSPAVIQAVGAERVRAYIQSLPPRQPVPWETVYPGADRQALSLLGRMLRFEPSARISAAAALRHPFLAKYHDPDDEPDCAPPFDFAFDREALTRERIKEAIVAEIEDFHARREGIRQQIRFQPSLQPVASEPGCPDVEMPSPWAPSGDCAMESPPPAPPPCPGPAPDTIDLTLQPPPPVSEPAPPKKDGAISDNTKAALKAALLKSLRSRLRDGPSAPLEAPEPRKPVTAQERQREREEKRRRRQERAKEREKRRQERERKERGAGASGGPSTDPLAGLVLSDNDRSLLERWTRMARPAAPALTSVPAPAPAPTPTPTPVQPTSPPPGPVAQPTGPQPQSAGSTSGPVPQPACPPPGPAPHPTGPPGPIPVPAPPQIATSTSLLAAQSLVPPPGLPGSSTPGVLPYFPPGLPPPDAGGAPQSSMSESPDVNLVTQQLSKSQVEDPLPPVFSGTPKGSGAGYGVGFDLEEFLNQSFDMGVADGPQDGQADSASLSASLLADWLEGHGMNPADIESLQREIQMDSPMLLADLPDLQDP
6-phosphogluconate dehydrogenase, decarboxylating (Homo sapiens), sequence (P52209 whole entry, looked up): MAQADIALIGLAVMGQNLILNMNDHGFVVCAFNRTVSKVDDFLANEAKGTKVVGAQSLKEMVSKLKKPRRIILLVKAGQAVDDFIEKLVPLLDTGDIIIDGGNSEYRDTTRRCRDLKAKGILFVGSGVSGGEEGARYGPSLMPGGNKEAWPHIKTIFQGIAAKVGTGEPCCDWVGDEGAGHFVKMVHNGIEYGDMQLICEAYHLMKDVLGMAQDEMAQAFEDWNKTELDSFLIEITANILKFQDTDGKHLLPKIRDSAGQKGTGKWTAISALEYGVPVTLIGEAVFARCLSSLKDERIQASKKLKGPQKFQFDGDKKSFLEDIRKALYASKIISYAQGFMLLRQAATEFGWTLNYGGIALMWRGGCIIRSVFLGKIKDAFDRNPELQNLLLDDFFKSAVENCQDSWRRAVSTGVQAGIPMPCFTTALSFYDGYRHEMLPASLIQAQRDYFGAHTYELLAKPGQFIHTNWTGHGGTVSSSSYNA

For `Cc1ccc(N=CN(C)C=Nc2ccc(C)cc2C)c(C)c1`, the parasite load remaining [1] was 103% (inactive) and 56.6% (inactive), the viability [1] was 84.4% and 95.1% and the nuclear beta-catenin stimulation ([2]; at 10 µM) was 0.6% (inactive). For the same compound, the nuclear beta-catenin stimulation ([2]; stimulation, at 2 µM) was 2.7%, the insulin secretion stimulation [3] was 1.3% (inactive) and the viability decrease [4] was 15.1% (inactive). For the same compound, the tube area decrease [5] was -4.8% (inactive), the GLP1 secretion stimulation [6] was -3.1% (inactive) and the inhibition of viability [7] was 2.47% (inactive). The viability decrease (inhibition) [8] was -61.8% (inactive), the viability decrease (inhibition) [9] was -5.9% (inactive) and the inhibition [10] was 17.7% (inactive). For the same compound, the red/green cell ratio (normalised) [11] was 1.11 (inactive), the normalised cell number [11, 21] was 1.13 and the normalised cell number [11, 22] was 1.26. The activity remaining [12] was 119% (inactive), the fold change ([13]; stronger effect = lower value) was 0.87 (inactive) and the fold change [13, 23] was 1.15. For the same compound, the cell count [13, 24] was 11000, the cell count [13, 25] was 12600 and the remaining NAD [14] was 10 nM (inactive). The luciferase signal [15] was 32 AU (inactive).

`Oc1ccc(Cl)cc1` gave a score [16] of 0.2, a cytochrome c release ratio [17] of 0.97 and an inhibition of aggregation [18] of 31.7%. For the same compound, the parasite load remaining [1] was 99.5% (inactive) and 63.2% (inactive), the viability [1] was 70.5% and 93.7% and the nuclear beta-catenin stimulation ([2]; at 10 µM) was 0.8% (inactive). For the same compound, the nuclear beta-catenin stimulation ([2]; stimulation, at 2 µM) was 0.5%, the insulin secretion stimulation [3] was -0.7% (inactive) and the viability decrease [4] was 21.3% (inactive). For the same compound, the tube area decrease [5] was 12.2% (inactive), the GLP1 secretion stimulation [6] was 0.3% (inactive) and the inhibition of viability [7] was 17.9% (inactive). For the same compound, the viability decrease (inhibition) [8] was 34.5% (inactive), the viability decrease (inhibition) [9] was 6.1% (inactive) and the inhibition [10] was 15% (inactive). For the same compound, the red/green cell ratio (normalised) [11] was 0.99 (inactive), the normalised cell number [11, 21] was 1.1 and the normalised cell number [11, 22] was 1.09. For the same compound, the activity remaining [12] was 115% (inactive), the fold change ([13]; stronger effect = lower value) was 0.923 (inactive) and the fold change [13, 23] was 1.34. For the same compound, the cell count [13, 24] was 11600, the cell count [13, 25] was 12500 and the remaining NAD [14] was 10 nM (inactive). The luciferase signal [15] was 52 AU (inactive).

In the case of `C[C@@H]1CC[C@H]2[C@@H](C)C(=O)O[C@@H]3O[C@@]4(C)CC[C@@H]1[C@]32OO4`, the parasite load remaining [1] is reported as 25.6% (inactive) and 10.2% (inactive), the viability [1] is reported as 117% and 66.5% and the nuclear beta-catenin stimulation ([2]; at 10 µM) is reported as 4.6% (inactive). The nuclear beta-catenin stimulation ([2]; stimulation, at 2 µM) was 12.4%, the insulin secretion stimulation [3] was 1.2% (inactive) and the viability decrease [4] was -77.7% (inactive). The tube area decrease [5] was 2.4% (inactive), the GLP1 secretion stimulation [6] was 2.4% (inactive) and the inhibition of viability [7] was -20.1% (inactive). For the same compound, the viability decrease (inhibition) [8] was 9.1% (inactive), the viability decrease (inhibition) [9] was 1.3% (inactive) and the inhibition [10] was 13.7% (inactive). The fold change ([13]; stronger effect = lower value) was 0.79 (inactive) and 0.823 (inactive) and 0.882 (inactive), the fold change [13, 23] was 1.42 and 2.37 and 1.1 and the cell count [13, 24] was 7550 and 7220 and 8310. The cell count [13, 25] was 9550 and 8770 and 9420, the z-score [19, 26] was -0.639 (inactive) and -0.018 (inactive) and the z-score [19, 27] was -1.11 and 0.162. For the same compound, the remaining NAD [14] was 10 nM (inactive), the luciferase signal [15] was 84 AU (inactive) and the z-score [20] was -0.515 (inactive) and -1.27 (inactive).

Work on `NC(=O)CN1CCCC1=O` yielded a score [16] of 1.12, a cytochrome c release ratio [17] of 0.79 and an inhibition of aggregation [18] of 1.59%. For the same compound, the nuclear beta-catenin stimulation ([2]; at 10 µM) was -0.1% (inactive), the nuclear beta-catenin stimulation ([2]; stimulation, at 2 µM) was 1.2% and the insulin secretion stimulation [3] was 0.2% (inactive). For the same compound, the viability decrease [4] was -6.65% (inactive), the tube area decrease [5] was -16.1% (inactive) and the GLP1 secretion stimulation [6] was 1.9% (inactive). The inhibition of viability [7] was -10.5% (inactive), the viability decrease (inhibition) [8] was 10% (inactive) and the viability decrease (inhibition) [9] was 0.05% (inactive). For the same compound, the inhibition [10] was -18.4% (inactive), the red/green cell ratio (normalised) [11] was 1.04 (inactive) and the normalised cell number [11, 21] was 0.91. The normalised cell number [11, 22] was 0.95, the activity remaining [12] was 112% (inactive) and the z-score [19, 26] was 0.856 (inactive) and 0.336 (inactive). The z-score [19, 27] was -2.44 and 0.0138, the remaining NAD [14] was 10 nM (inactive) and the luciferase signal [15] was 44 AU (inactive). The z-score [20] was 0.785 (inactive).

In the case of `CC(=O)Nc1cc([As](=O)(O)O)ccc1O`, the score [16] is reported as 0.97, the cytochrome c release ratio [17] is reported as 1.06 and the inhibition of aggregation [18] is reported as 43.7%. For the same compound, the parasite load remaining [1] was 96.4% (inactive) and 52.6% (inactive), the viability [1] was 66.8% and 91.1% and the nuclear beta-catenin stimulation ([2]; at 10 µM) was 4.8% (inactive). For the same compound, the nuclear beta-catenin stimulation ([2]; stimulation, at 2 µM) was 0.2%, the insulin secretion stimulation [3] was -0.2% (inactive) and the viability decrease [4] was -42.6% (inactive). For the same compound, the tube area decrease [5] was -21.2% (inactive), the GLP1 secretion stimulation [6] was -0.8% (inactive) and the inhibition of viability [7] was -7.73% (inactive). The viability decrease (inhibition) [8] was 16.9% (inactive), the viability decrease (inhibition) [9] was -3.7% (inactive) and the inhibition [10] was 17.7% (inactive). For the same compound, the red/green cell ratio (normalised) [11] was 0.8 (inactive), the normalised cell number [11, 21] was 1.16 and the normalised cell number [11, 22] was 0.94. For the same compound, the activity remaining [12] was 107% (inactive), the fold change ([13]; stronger effect = lower value) was 0.975 (inactive) and the fold change [13, 23] was 2.55. The cell count [13, 24] was 12000, the cell count [13, 25] was 12300 and the remaining NAD [14] was 10 nM (inactive). The luciferase signal [15] was 52 AU (inactive).

For `CC[n+]1c(-c2ccccc2)c2cc(N)ccc2c2ccc(N)cc21`, the score [16] was 0.43, the cytochrome c release ratio [17] was 0.84 and the inhibition of aggregation [18] was 47.5%. For the same compound, the parasite load remaining [1] was 116% (inactive), the viability [1] was 83.5% and the nuclear beta-catenin stimulation ([2]; at 10 µM) was 17.6% (inactive). For the same compound, the nuclear beta-catenin stimulation ([2]; stimulation, at 2 µM) was 1%, the insulin secretion stimulation [3] was 2.1% (inactive) and the viability decrease [4] was -24.6% (active). The tube area decrease [5] was 29.5% (inactive), the GLP1 secretion stimulation [6] was -2.8% (inactive) and the inhibition of viability [7] was 79.1% (active). The viability decrease (inhibition) [8] was 52.1% (active), the viability decrease (inhibition) [9] was 83.7% (active) and the inhibition [10] was 7.37% (inactive). The red/green cell ratio (normalised) [11] was 2.8 (inactive), the normalised cell number [11, 21] was 0.31 and the normalised cell number [11, 22] was 0.87. The activity remaining [12] was 95.2% (inactive), the remaining NAD [14] was 10 nM (inactive) and the luciferase signal [15] was 104 AU (inactive).

With `CCNc1nc(Cl)nc(NCC)n1` the nuclear beta-catenin stimulation ([2]; at 10 µM) was 0.8% (inactive), the nuclear beta-catenin stimulation ([2]; stimulation, at 2 µM) was 2.2% and the insulin secretion stimulation [3] was -1.4% (inactive). For the same compound, the viability decrease [4] was -15.2% (inactive), the tube area decrease [5] was 8.9% (inactive) and the GLP1 secretion stimulation [6] was 1.7% (inactive). For the same compound, the inhibition of viability [7] was 3.93% (inactive), the viability decrease (inhibition) [8] was -14.9% (inactive) and the viability decrease (inhibition) [9] was -16.6% (inactive). The inhibition [10] was 4.55% (inactive), the activity remaining [12] was 94.3% (inactive) and the luciferase signal [15] was 52 AU (inactive).
